What was measured:
[1] = biological target: T1, Serine/threonine-protein kinase haspin (Homo sapiens) (UniProt Q8TF76); conditions: at 1 µM
T1 sequence (whole entry): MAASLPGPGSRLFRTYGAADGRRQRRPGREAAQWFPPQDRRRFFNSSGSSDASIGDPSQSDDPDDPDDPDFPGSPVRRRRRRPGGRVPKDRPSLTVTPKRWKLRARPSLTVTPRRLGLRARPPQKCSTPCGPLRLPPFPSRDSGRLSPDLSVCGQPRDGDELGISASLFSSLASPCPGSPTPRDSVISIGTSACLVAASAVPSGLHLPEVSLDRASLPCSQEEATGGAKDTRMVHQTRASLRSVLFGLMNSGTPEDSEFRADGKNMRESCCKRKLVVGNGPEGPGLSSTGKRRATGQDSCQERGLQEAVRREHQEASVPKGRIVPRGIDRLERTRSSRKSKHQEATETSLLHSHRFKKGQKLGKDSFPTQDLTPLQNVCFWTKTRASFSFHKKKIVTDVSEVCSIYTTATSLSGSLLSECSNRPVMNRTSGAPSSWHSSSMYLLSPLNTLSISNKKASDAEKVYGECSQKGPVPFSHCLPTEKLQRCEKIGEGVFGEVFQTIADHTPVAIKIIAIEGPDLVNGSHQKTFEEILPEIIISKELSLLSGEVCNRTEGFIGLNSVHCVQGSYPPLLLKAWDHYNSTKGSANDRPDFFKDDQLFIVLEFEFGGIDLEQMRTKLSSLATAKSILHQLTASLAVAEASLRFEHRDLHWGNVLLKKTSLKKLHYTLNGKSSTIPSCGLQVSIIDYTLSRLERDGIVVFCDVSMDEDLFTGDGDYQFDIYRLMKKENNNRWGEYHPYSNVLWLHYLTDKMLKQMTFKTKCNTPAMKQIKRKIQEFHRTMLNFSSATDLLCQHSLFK

[2] = biological target: T1, Serine/threonine-protein kinase haspin (Homo sapiens); conditions: at 10 µM
[3] = biological target: Tyrosine-protein kinase HCK (Homo sapiens) (UniProt P08631); conditions: at 1 µM
[4] = biological target: Tyrosine-protein kinase HCK (Homo sapiens) (UniProt P08631); conditions: at 10 µM
[5] = biological target: Tyrosine-protein kinase HCK (Homo sapiens) (UniProt P08631); conditions: at 10 µM; remark: listed apart in the source
[6] = biological target: Insulin-like growth factor 1 receptor (Homo sapiens) (UniProt P08069); conditions: at 1 µM
[7] = biological target: Insulin-like growth factor 1 receptor (Homo sapiens) (UniProt P08069); conditions: at 10 µM
[8] = biological target: Tyrosine-protein kinase HCK (Homo sapiens) (UniProt P08631); conditions: at 1 µM; remark: listed apart in the source
[9] = biological target: T2, Protein kinase C zeta type (Homo sapiens) (UniProt Q05513); conditions: at 10 µM
T2 sequence (whole entry): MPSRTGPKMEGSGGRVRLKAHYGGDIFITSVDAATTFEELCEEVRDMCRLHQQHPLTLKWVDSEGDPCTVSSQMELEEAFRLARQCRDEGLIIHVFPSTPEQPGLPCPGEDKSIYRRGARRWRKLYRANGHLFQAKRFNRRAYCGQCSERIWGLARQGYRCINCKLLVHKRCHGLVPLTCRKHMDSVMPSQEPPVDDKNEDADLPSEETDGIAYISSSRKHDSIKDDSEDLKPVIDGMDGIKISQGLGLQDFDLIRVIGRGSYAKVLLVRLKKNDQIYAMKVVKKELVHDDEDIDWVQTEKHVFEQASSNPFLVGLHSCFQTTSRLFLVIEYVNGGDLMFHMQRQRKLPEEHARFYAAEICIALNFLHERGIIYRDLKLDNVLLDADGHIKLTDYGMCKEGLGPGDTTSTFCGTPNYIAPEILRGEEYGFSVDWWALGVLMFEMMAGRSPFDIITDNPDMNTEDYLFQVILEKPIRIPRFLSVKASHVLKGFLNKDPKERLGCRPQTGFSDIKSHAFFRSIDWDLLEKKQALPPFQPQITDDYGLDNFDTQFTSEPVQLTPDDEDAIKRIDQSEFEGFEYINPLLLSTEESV

Chain of Tyrosine-protein kinase HCK (Homo sapiens) (P08631 2-526 limits assumed): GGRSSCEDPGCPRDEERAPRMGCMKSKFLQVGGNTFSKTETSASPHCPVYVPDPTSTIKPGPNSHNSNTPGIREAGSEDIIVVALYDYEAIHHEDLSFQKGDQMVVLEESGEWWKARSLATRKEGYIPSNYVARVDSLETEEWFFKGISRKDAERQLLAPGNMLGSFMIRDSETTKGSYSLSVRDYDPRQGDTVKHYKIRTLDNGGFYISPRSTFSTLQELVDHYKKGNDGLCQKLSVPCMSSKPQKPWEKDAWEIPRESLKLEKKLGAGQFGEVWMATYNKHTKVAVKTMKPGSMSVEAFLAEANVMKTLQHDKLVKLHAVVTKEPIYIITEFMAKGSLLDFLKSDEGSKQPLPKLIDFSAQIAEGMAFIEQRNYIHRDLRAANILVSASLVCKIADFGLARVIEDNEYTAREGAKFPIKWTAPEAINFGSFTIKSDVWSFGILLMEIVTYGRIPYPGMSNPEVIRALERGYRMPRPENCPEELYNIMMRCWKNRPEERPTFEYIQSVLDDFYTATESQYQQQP
Chain of Insulin-like growth factor 1 receptor (Homo sapiens) (P08069 31-736 limits assumed): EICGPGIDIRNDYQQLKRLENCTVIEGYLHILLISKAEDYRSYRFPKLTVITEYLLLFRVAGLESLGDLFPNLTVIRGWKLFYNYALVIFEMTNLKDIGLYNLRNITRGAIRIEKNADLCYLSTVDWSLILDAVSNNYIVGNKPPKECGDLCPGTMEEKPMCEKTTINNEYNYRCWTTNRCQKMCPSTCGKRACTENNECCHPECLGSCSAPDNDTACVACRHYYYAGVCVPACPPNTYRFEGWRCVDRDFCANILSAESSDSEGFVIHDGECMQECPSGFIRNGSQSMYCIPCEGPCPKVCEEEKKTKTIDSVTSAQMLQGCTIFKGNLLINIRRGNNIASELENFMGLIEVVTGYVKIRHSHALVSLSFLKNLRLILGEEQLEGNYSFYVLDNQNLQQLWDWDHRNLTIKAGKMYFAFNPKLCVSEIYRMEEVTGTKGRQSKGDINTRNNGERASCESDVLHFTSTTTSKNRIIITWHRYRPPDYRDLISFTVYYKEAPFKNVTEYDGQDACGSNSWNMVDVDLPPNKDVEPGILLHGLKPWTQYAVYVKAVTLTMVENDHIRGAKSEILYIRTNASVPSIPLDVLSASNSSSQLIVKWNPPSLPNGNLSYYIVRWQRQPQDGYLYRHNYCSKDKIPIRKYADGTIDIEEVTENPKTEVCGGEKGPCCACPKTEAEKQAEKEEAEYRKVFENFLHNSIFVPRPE
Chain of Insulin-like growth factor 1 receptor (Homo sapiens) (P08069 741-1367 limits assumed): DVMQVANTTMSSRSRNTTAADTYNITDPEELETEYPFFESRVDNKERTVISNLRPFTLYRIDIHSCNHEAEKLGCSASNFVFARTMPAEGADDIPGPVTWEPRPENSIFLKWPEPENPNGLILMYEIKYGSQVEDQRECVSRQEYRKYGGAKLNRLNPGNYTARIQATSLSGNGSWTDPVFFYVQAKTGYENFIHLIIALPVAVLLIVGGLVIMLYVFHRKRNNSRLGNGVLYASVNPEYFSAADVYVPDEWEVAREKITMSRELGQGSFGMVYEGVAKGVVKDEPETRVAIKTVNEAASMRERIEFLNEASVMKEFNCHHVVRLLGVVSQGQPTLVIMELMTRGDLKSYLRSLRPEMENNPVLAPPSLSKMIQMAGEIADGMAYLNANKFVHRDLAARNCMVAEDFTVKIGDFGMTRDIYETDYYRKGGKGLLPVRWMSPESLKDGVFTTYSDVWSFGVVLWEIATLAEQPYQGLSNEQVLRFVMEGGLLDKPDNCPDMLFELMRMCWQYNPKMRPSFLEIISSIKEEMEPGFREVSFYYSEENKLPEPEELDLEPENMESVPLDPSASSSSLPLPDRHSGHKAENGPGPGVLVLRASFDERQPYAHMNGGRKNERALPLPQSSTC

| Compound | residual activity [1] [%] | residual activity [2] [%] | residual activity [3] [%] | residual activity [4] [%] | residual activity [5] [%] | residual activity [6] [%] | residual activity [7] [%] | residual activity [8] [%] | residual activity [9] [%] |
| --- | --- | --- | --- | --- | --- | --- | --- | --- | --- |
| Nc1n[nH]c2nc3ccccc3nc12 | 96 | 41 | 75 | 60 | 88 | 121 | 132 |  |  |
| Nc1nc(Nc2ccc(S(N)(=O)=O)cc2)nn1C(=O)c1c(F)cccc1F |  |  | 71 | 25 | 21 |  | 105 | 75 |  |
| NC(=O)c1ccc(-c2nc(-c3ccc4c(c3)OCCO4)c(-c3ccccn3)[nH]2)cc1 | 95 | 82 | 68 | 66 |  |  | 137 |  |  |
| N#C/C(=C\c1ccc(O)c(O)c1)C(=O)NCc1ccccc1 |  | 48 | 78 | 70 | 80 | 144 | 65 | 102 |  |
| Fc1ccc(-c2nc3n(c2-c2ccncc2)CCS3)cc1 |  | 96 | 95 | 94 |  |  |  |  |  |
| O=c1cc(N2CCOCC2)oc2c(-c3ccccc3)cccc12 |  | 54 | 66 | 58 |  | 133 |  |  |  |
| Cn1c2ccccc2c2c3c(c4c5ccccc5n(CCC#N)c4c21)CNC3=O | 11 | 8 | 31 | 9 | 58 | 145 | 104 | 69 | 108 |
| COc1cc2c(cc1OC)-c1n[nH]c(Nc3cccc(F)c3)c1C2 |  |  | 22 | 6 | 2 | 105 | 115 | 19 | 109 |
| COc1ccc(-c2cnc3c(-c4ccsc4)cnn3c2)cc1 | 95 | 83 | 59 | 76 |  | 134 |  |  |  |
| Cn1sc(=O)n(Cc2ccccc2)c1=O | 77 |  | 75 | 64 | 90 | 93 |  | 89 |  |
| O=C1Cc2c([nH]c3ccc(Br)cc23)-c2ccccc2N1 | 60 | 44 |  | 28 |  |  | 141 |  | 92 |
| CCOC(=O)c1c(C)[nH]c(/C=C2\C(=O)Nc3ccccc32)c1C |  |  | 77 | 74 | 97 | 119 |  | 93 |  |
| COc1cc2ncnc(Nc3cccc(Cl)c3)c2cc1OC |  |  | 48 | 13 | 4 | 111 |  | 40 | 110 |
| COc1ccc(COc2ccc(Cc3cnc(N)nc3N)cc2OC)cc1 |  |  |  | 65 |  | 128 | 133 |  |  |
| CCCCc1c(-c2ccc(O)cc2)[nH]c2nccnc12 | 34 | 12 | 64 | 23 | 64 | 131 |  | 63 |  |
| Nc1nccc(-c2c(-c3ccc(F)cc3)ncn2C2CCNCC2)n1 | 54 | 36 |  | 53 | 43 |  | 120 |  |  |
| CCOc1nc(NC(=O)Cc2cc(OC)ccc2OC)cc(N)c1C#N |  |  | 78 | 71 |  |  | 130 |  |  |

| Compound | residual activity [1] [%] | residual activity [2] [%] | residual activity [3] [%] | residual activity [4] [%] | residual activity [5] [%] | residual activity [6] [%] | residual activity [7] [%] | residual activity [8] [%] | residual activity [9] [%] |
| --- | --- | --- | --- | --- | --- | --- | --- | --- | --- |
| O=C(c1ccccc1)c1ccc(N2CCOCC2)cc1O | 98 | 77 | 83 | 75 | 93 | 76 | 81 |  |  |
| O=C1NC(=O)C(c2cn(CCCn3ccnc3)c3ccccc23)=C1Nc1ccccc1 |  | 52 | 80 | 65 |  | 140 |  |  | 50 |
| O=C1Cc2c([nH]c3ccc([N+](=O)[O-])cc23)-c2ccccc2N1 |  |  | 41 | 28 | 81 |  | 123 | 81 |  |
| O=c1c(-c2ccc(F)cc2)c(-c2ccncc2)[nH]n1-c1ccc(Cl)cc1 |  | 75 |  | 61 | 81 |  | 73 |  |  |
| O=C1Nc2ccccc2/C1=C\c1c(Cl)[nH]c2ccccc12 | 85 | 61 | 79 | 27 | 87 |  |  |  |  |
| O=C1NC(=O)C(c2c[nH]c3ccccc23)=C1c1c[nH]c2ccccc12 |  | 69 |  | 38 |  | 128 |  |  | 25 |
| O=S(=O)(NCCNC/C=C/c1ccc(Br)cc1)c1cccc2cnccc12 | 7 | 0 |  | 72 |  |  |  |  | 78 |
| COc1cc2nccc(Oc3ccc(NC(=O)Nc4cc(C)on4)c(Cl)c3)c2cc1OC |  |  | 7 | 2 | 6 | 135 |  | 5 |  |
| CN([C@@H](Cc1ccc(OS(=O)(=O)c2cccc3cnccc23)cc1)C(=O)N1CCN(c2ccccc2)CC1)S(=O)(=O)c1cccc2cnccc12 |  | 57 | 86 | 61 |  |  | 182 |  |  |
| NCCNc1ncc(C(N)=O)c(Nc2cccc(C(F)(F)F)c2)n1 | 44 | 7 | 78 | 22 | 14 | 127 |  | 64 | 112 |
| O=C(Nc1ccc(Cl)cc1)c1ccccc1NCc1ccncc1 |  |  | 80 | 38 |  | 125 |  |  |  |
| O=C1NC(=O)C(c2cn(CCCO)c3ncccc23)=C1c1cnccn1 | 69 | 55 | 66 | 48 | 96 | 138 | 124 | 95 |  |
| Nc1ncnc2[nH]nc(Nc3ccc(F)cc3)c12 | 78 | 53 | 37 | 16 | 11 | 127 | 94 | 56 | 98 |
| O=C(Nc1nc2ccccc2n1CCN1CCOCC1)c1cccc([N+](=O)[O-])c1 |  |  |  | 77 |  |  |  |  |  |
| COc1ccc(CNC(=O)Nc2ncc([N+](=O)[O-])s2)cc1 |  |  | 13 | 12 | 54 |  | 123 | 52 | 105 |
| CSc1nc(-c2ccc(F)cc2)c(-c2ccnc(NC(C)c3ccccc3)c2)[nH]1 (centres undefined) |  |  | 85 | 51 | 86 |  |  | 102 |  |
